Assays:
Assay in all cases: PBM binding z-score (relative to random genomic background probes); higher = stronger binding; sequences stand for … in GC…GCGATTGACAGCGTAGAATGAAGG
[1] = system: FXR:RXRa (NR concentration 270 nM, RXRa partner concentration 90 nM)
Method in brief: (§1)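 Custom Agilent 4×180K protein-binding microarrays carried double-stranded probes. Their 34-nt variable regions held direct-repeat seeds, single-nucleotide variants, half-site ablations and random human genomic background sequences. Arrays were incubated 1 h with ligand-free nuclear receptor dimers in PBS pH 7.4, 2% milk, 0.02% Triton X-100, 1 mM DTT, 0.2 mg/mL BSA and 0.4 mg/ml salmon testes DNA. Antibodies against each partner (one per run) detected binding, and scanned fluorescence was regression-normalized. Binding z-scores use random background probes as reference.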

[2] = system: LXRa:RXRa (NR concentration 270 nM, RXRa partner concentration 90 nM)
Method in brief: as §1

[3] = system: LXRa homodimer (NR concentration 270 nM)
Method in brief: as §1

[4] = system: LXRb:RXRa (NR concentration 270 nM, RXRa partner concentration 90 nM)
Method in brief: as §1

[5] = system: LXRb homodimer (NR concentration 270 nM)
Method in brief: as §1

[6] = system: PPARa:RXRa (NR concentration 270 nM, RXRa partner concentration 90 nM)
Method in brief: as §1

[7] = system: PPARg:RXRa (NR concentration 180 nM, RXRa partner concentration 90 nM)
Method in brief: as §1

[8] = system: PPARg:RXRa 270nM:90nM, anti-RXR (NR concentration 270 nM, RXRa partner concentration 90 nM)
Method in brief: as §1

[9] = system: PPARg:RXRa 30nM:10nM, anti-RXR (NR concentration 30 nM, RXRa partner concentration 10 nM)
Method in brief: as §1

[10] = system: PPARg:RXRa 90nM:30nM, anti-RXR (NR concentration 90 nM, RXRa partner concentration 30 nM)
Method in brief: as §1

[11] = system: PPARg:RXRa DBDmut IVT, anti-RXR (DBD mutation: RXRa K156A/R161A, NR concentration 270 nM, RXRa partner concentration 90 nM)
Method in brief: as §1

[12] = system: PPARg:RXRa IVT, anti-PPARg (NR concentration 270 nM, RXRa partner concentration 90 nM)
Method in brief: as §1

[13] = system: PPARg DBDmut:RXRa IVT, anti-PPARg (DBD mutation: PPARg1 K132A/R137A, NR concentration 270 nM, RXRa partner concentration 90 nM)
Method in brief: as §1

[14] = system: PPARg DBDmut IVT, anti-PPARg (DBD mutation: PPARg1 K132A/R137A, NR concentration 270 nM)
Method in brief: as §1

[15] = system: PPARg homodimer (NR concentration 180 nM)
Method in brief: as §1

[16] = system: PXR:RXRa (NR concentration 270 nM, RXRa partner concentration 90 nM)
Method in brief: as §1

[17] = system: PXR homodimer (NR concentration 270 nM)
Method in brief: as §1

[18] = system: RARa:RXR (NR concentration 270 nM, RXRa partner concentration 90 nM)
Method in brief: as §1

[19] = system: RARa homodimer (NR concentration 270 nM)
Method in brief: as §1

[20] = system: RARb:RXRa (NR concentration 270 nM, RXRa partner concentration 90 nM)
Method in brief: as §1

Sequence | PBM binding z-score [1] | PBM binding z-score [2] | PBM binding z-score [3] | PBM binding z-score [4] | PBM binding z-score [5] | PBM binding z-score [6] | PBM binding z-score [7] | PBM binding z-score [8] | PBM binding z-score [9] | PBM binding z-score [10] | PBM binding z-score [11] | PBM binding z-score [12] | PBM binding z-score [13] | PBM binding z-score [14] | PBM binding z-score [15] | PBM binding z-score [16] | PBM binding z-score [17] | PBM binding z-score [18] | PBM binding z-score [19] | PBM binding z-score [20]
TGAATGAGGTTTTAAGATCAGGGAACGTTGCAAA | -0.288 | -0.516 | -0.631 | -0.358 | -0.602 | 0.0128 | -0.186 | 0.12 | 0.000594 | 0.043 | -0.427 | -0.0166 | -0.325 | -0.224 | 0.0827 | -0.0619 | -0.319 | 0.152 | 0.043 | -0.198
GCTAGCAGGCCATTTGGGTCACTAAATGACGGGC | 0.069 | -0.203 | -0.746 | -0.105 | -1.17 | 1.44 | 0.795 | 0.692 | -0.344 | 0.257 | 1.58 | 2.38 | -1.03 | -1.18 | -0.0846 | 0.38 | -0.331 | 0.585 | -0.777 | 1.42
CAAACTAGGCCACCGGAAGGTCAAAGTCCGCATG | 2.96 | 3.08 | 3.39 | 3.15 | 0.364 | 4.46 | 5.26 | 5.14 | 1.86 | 4.33 | 7.33 | 6.74 | 1.26 | 1.26 | 3.52 | 3.81 | 1.26 | 4.32 | 1.24 | 3.54
AGAATGAGGTAATACGTAGATCAGGGAAGAAAGT | 0.302 | 0.0343 | -0.0872 | 0.215 | -0.209 | 0.49 | 1.04 | 0.841 | 0.517 | 0.757 | 3.49 | 0.83 | 1.02 | 0.684 | -0.201 | 0.144 | 0.294 | 0.431 | 0.262 | 0.0493
CGAACTAGGTCATCCAGGACAGTAAATACATTGA | 4.22 | 2.79 | 0.899 | 2.36 | 0.21 | 4.68 | 7.87 | 6.33 | 3.68 | 5.68 | 7.97 | 8.2 | 3 | 3.62 | 2.26 | 2.15 | 1.3 | 2.69 | 0.413 | 3.89
ATGTGTAGGTTAGCTGGGGTCATTCAGACTAGGC | 4.6 | 5.92 | 2.89 | 4.92 | 2.24 | 4.77 | 2.38 | 3.24 | 1.16 | 2.54 | 2.74 | 3.09 | 1.93 | 2.25 | 3.23 | 6.41 | 5.39 | 6.36 | 2.17 | 3.25
CGAACTAGGTCAACCAGGACAGTGAATACATTGA | 4.29 | 2.78 | 0.571 | 2.31 | 0.00788 | 4.98 | 8.21 | 6.58 | 4.17 | 5.96 | 8.5 | 8.35 | 1.56 | 1.35 | 1.73 | 2.02 | 0.839 | 2.3 | 0.835 | 4.17
TCTTGTAGATCAACAGGTGGTTAAGAAAGATCGA | -0.0557 | 0.0664 | -0.0924 | -0.247 | -0.293 | 0.436 | -0.255 | 1.22 | 2.58 | 1.8 | 1.73 | 0.582 | 0.605 | 0.677 | 0.713 | -0.0683 | 0.00391 | 0.0313 | 0.688 | -0.0604
TCTATTAGTAGATTAGGGCAACCGAAACAGCGGA | 0.325 | 0.084 | -0.337 | 0.176 | 0.298 | 0.659 | 0.254 | 1.64 | 3.45 | 2.5 | 2.26 | 1.17 | 0.69 | 0.0955 | 0.0523 | 0.229 | 0.0465 | 0.245 | 0.073 | 0.344
GGTACGAGGGCAAGTTGATAGCAGAGTTTGATGG | 0.998 | 0.455 | -0.268 | 0.434 | -0.129 | 1.02 | 0.722 | 0.456 | -0.104 | 0.235 | 2.1 | 1.59 | -0.734 | -1 | 0.42 | 1.06 | 0.796 | 0.502 | 0.101 | 2.75
CGTCTAAGGTCAGAGAGGTCAGTGAATGCCGAGT | 6.73 | 5.75 | 3.47 | 5.03 | 0.521 | 5.48 | 4.02 | 5.03 | 1.38 | 3.5 | 3.8 | 3.69 | 0.924 | -0.453 | 4.52 | 6.51 | 12 | 5.99 | 1.28 | 5.56
TCAGACAGGTGAAGGCAACTCAGGTACGCAGTCG | 0.773 | 0.656 | -0.307 | 0.471 | -0.243 | 0.995 | 0.701 | 1.77 | 3.36 | 2.58 | 2.4 | 0.632 | -0.586 | -0.648 | 0.236 | 0.249 | -0.101 | 0.507 | -0.314 | 0.923
CCTAGTGGGCCATCAGGTCATTGATATCAACGTT | 1.47 | 1.04 | 0.915 | 1.63 | -0.159 | 2.74 | 3.06 | 3.69 | 1.05 | 2.74 | 4.56 | 5.23 | -0.169 | 0.327 | 1.35 | 1.62 | 0.58 | 1.86 | 0.517 | 1.94
TCAGACAGGTGGAGGTAACTCAGGTACGCAGTCG | 0.494 | 1.77 | -0.167 | 0.998 | 0.354 | 0.55 | 0.357 | 1.4 | 3.1 | 2.3 | 1.72 | -0.0459 | 0.459 | -0.319 | 0.082 | 0.506 | 0.154 | 0.233 | 0.265 | 0.399
